DUSP3 inh – DUSP3 (human) phosphatase inhibition | 0.52% of 290,000 active | recombinant VHR phosphatase, pNPP absorbance | inhibition, % at 13.3 µM | AID 1654 | P51452; in the data active = inhibition above about 50%
Target sequence (P51452 whole entry, looked up): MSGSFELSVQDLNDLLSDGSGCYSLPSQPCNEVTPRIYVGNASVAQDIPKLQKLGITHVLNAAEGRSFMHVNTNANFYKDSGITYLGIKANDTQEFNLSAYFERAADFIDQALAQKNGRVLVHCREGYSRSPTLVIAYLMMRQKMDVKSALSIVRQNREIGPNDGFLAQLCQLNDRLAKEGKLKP
PfHsp40 rescue – compounds rescuing yeast from Plasmodium falciparum HSP40 toxicity; S. cerevisiae expressing PfHsp40, growth rescue, ATP luminescence; growth rescue, % at 12.5 µM; 0.68% of 340,000 active; in the data active = growth rescue above about 28%, passing the limit was not always enough;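 also: yeast W303a lacking pdr1 and pdr3 grown in galactose medium; growth measured after three days at 30 °C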
Mtb hypoxia inh – inhibitors of hypoxia-regulated fluorescent reporter in Mycobacterium tuberculosis. M. tuberculosis hypoxia-regulated fluorescent reporter, fluorescence. fluorescence inhibition, % (test concentration not listed). 0.1% of 300,000 active; in the data active = fluorescence inhibition mostly above about 23%, no sharp cut-off; inactive = mostly below about 17%
PriA SSB inh – inhibitors of Klebsiella pneumoniae PriA binding to SSB C-terminal tail; AlphaScreen SSBct-PriA binding, biotinylated peptide; inhibition, % at 33 µM; AID 1272365; 0.6% of 430,000 active; in the data active = inhibition mostly above about 37%, no sharp cut-off; inactive = mostly below about 20%;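 also: plate controls were negative control peptide for no effect and reference peptide for full effect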
Sa RN4220 lethal – kills Staphylococcus aureus RN4220. S. aureus RN4220 growth, OD600, 16 h. inhibition, % (test concentration not listed). 0.33% of 330,000 active. AID 1259311; in the data active = inhibition above about 85%;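 also: plate controls were untreated cells for no effect and reference antibiotic for full effect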
Sa ugtP lethal – compounds lethal to S. aureus RN4220 ugtP deletion mutant. OD600 growth, 16 h. growth inhibition, % (concentration not given with the values). 0.54% of 330,000 active. AID 1259309; in the data active = growth inhibition above about 68%;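 also: plate controls were untreated wells for no effect and antibiotic for full effect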
Active calls of the source: *; nt = not tested or not shown; ! = a repeat was not active. A selection: hits, their analogues and other compounds. The true share with any hit is near 1.8%.

SMILES	DUSP3 inh	PfHsp40 rescue	Mtb hypoxia inh	PriA SSB inh	Sa RN4220 lethal	Sa ugtP lethal
COc1ccccc1CC(=O)Nc1cccc(S(=O)(=O)N2CCOCC2)c1	-0.2	94.1*	2.0	nt	4.5	10.9
COc1ccc2nc(N3CCC(C)CC3)c(C#N)cc2c1	-1.8	0.6	12.3	-12.2	3.9	88.8*
CC(Cc1ccccc1)=NNC(=O)CNC(=O)c1ccccc1O	nt	nt	7.8	-4.5	5.9	0.4
CCCc1nnsc1C(=O)O	nt	nt	nt	-1.0	nt	nt
CC(=O)N1N=C(c2cccs2)CC1c1cscc1C (configuration not stated)	nt	nt	nt	10.0	nt	nt
S=c1[nH]ncn1/N=C/c1cccc(Oc2ccccc2)c1	28.6	106.2*	nt	nt	nt	nt
CCC(C)C1CN(C(CN2CCCC2CN2C(N)=NCC2Cc2ccccc2)C(C)C)C(=N)N1CCCC1CCCC1 (configuration not stated)	nt	nt	nt	nt	100.0*	100.2*
Cc1ccc(S(=O)(=O)N(c2nc(N(C)C)nc(N(C)C)n2)n2cnnc2)cc1	-3.9	9.5	-9.9	-23.6	94.3*	97.9*
CCC1OC(=O)C(C)C(OC2C[C@@](C)(OC)C(O)C(C)O2)C(C)C(OC2OC(C)CC(N(C)C)C2O)[C@](C)(OC)CC(C)C(=O)C(C)C(O)[C@]1(C)O (some centres not stated)	nt	nt	nt	nt	100.6*	100.0*
COc1ccc2sc(=NC(=O)c3ccno3)n(CCSC)c2c1	nt	nt	nt	-18.0	nt	nt
Cc1cc(=O)n2cccc(C(=O)O)c2n1	nt	nt	nt	-6.0	nt	nt
O=C(NCc1cccs1)N1CCC(Cn2ccnc2)CC1	nt	nt	nt	-5.0	nt	nt
COC(=O)NC1(C(=O)Nc2nc(-c3ccccn3)cs2)CCCC1	nt	nt	nt	95.0*	nt	nt
O=C(O)c1cn(C2CC2)c2cc(N3CCN(S(=O)(=O)c4ccc5c(c4)OCCO5)CC3)c(F)cc2c1=O	1.1	2.0	nt	-10.3	99.4*	100.3*
COCCN(C(=O)COC(=O)c1nc(Cl)ccc1Cl)c1c(N)n(Cc2ccccc2)c(=O)[nH]c1=O	nt	0.4	-3.8	-5.6	-2.4	-3.0
CN=c1scc(-c2cccs2)n1N=Cc1ccccc1O	nt	nt	-1.7	0.9	5.0	19.5
Cc1cc2cc(CNS(=O)(=O)c3ccc(Br)cc3)ccc2n1C	nt	nt	nt	36.0*	nt	nt
CCCOc1nc(SCCC)nc2c1cnn2-c1ccccc1	53.0*	-1.0	-4.2	-15.5	-5.0	93.0*
CCOc1ccc(Nc2nc(N3CCCCC3)nc(N3CCCCC3)n2)cc1	22.9	-0.8	6.7	-7.3	-2.0	92.3*
O=C(NC(Cc1ccccc1)C(=O)CCl)OCc1ccccc1 (configuration not stated)	nt	nt	-7.0	nt	100.5*	99.8*
CN(C)c1ccc(C(=O)Nc2cc(N3CCCC3)ncn2)cc1	nt	nt	nt	-7.0	nt	nt
CC(=O)NC1=NN(C(C)=O)C(c2cccs2)S1 (configuration not stated)	13.2	39.9*	7.9	4.9	3.8	-1.3
Cn1nc(C(=O)OCC(=O)NCc2ccc(Cl)cc2)c2ccccc2c1=O	nt	-0.1	31.2*	-11.8	3.8	4.1
CC(C)(C)c1cc(C(=O)O)cc(C(C)(C)C)c1	nt	nt	nt	-3.0	nt	nt
O=C(N/N=C/c1ccc(OC(=O)c2cccs2)cc1)c1ccccn1	52.8*	-1.5	nt	nt	nt	nt
SMILES	DUSP3 inh	PfHsp40 rescue	Mtb hypoxia inh	PriA SSB inh	Sa RN4220 lethal	Sa ugtP lethal
O=C(NCCc1ccccc1)C1CCCN1C(=O)Nc1ccccc1 (configuration not stated)	-3.6	1.9	-1.7	7.8	1.5	0.4
COc1cc(Cl)ccc1OCc1cc(C(=O)N2C[C@@H]3CCC[C@H]2C3)no1	2.5	0.4	10.3	-11.7	1.3	1.4
N=c1c2c(-c3ccccc3)c(-c3ccccc3)n(Cc3ccccc3)c2ncn1CCCn1ccnc1	28.7	12.9	nt	46.2*	-5.6	-20.4
Cc1nc(-c2ccccc2Cl)sc1CNC(=O)Cc1noc2ccccc12	nt	nt	nt	-24.0	nt	nt
COc1cc(OC)cc(C(=O)N2CCN(C(=O)c3cccs3)CC2)c1	57.6*	-0.3	13.5	-15.5	0.0	3.2
COc1cccc2c1Oc1nc(-c3cccc(O)c3)[nH]c(=O)c1C2	nt	nt	nt	-3.0	nt	nt
CCOc1ccc(C=NOCC(=O)Nc2ccc(OCc3ccccc3)cc2)cc1OC	nt	nt	-2.1	-4.6	3.0	-0.4
COc1ccc(C(=O)Nc2ccc3c(c2)N(C(=O)C2CCCO2)CC3)cc1OC (configuration not stated)	nt	nt	nt	8.0	nt	nt
Cn1c(N=Cc2ccc3c(c2)OCO3)nc2ccccc21	nt	nt	-1.3	-0.9	4.3	7.1
O=C(NC1CCCCC1)c1ccc2c(c1)OCO2	14.1	-0.3	nt	-9.0	6.9	-1.3
Cc1cccc(C(=O)Nc2ccc(C(=O)N3CCCCC3C)cc2)c1 (configuration not stated)	56.7*	0.8	-3.2	-2.9	1.5	1.8
N#Cc1nc(COc2ccc(Cl)cc2)oc1N1CCCCC1	nt	nt	nt	95.3*	nt	nt
Fc1ccc(Cn2cc[nH]c2=S)cc1	nt	nt	nt	-6.0	nt	nt
COC(CNS(=O)(=O)c1cccc(Cl)c1C)c1ccco1 (configuration not stated)	nt	nt	nt	-12.0	nt	nt
CCCCc1cc2c(s1)CCCCC2=NO	nt	nt	-6.4	-18.7	6.1	-1.7
CONC=C(C=Nc1ccccc1)c1ncc(C(F)(F)F)cc1Cl	nt	nt	nt	-7.6	nt	nt
O=C(Nc1ccc2c(c1)OCO2)N1CCn2cccc2[C@H]1c1ccc(F)c(F)c1	nt	nt	nt	33.0*	nt	nt
Clc1ccc(-n2ncc3c(NCc4ccccn4)ncnc32)cc1Cl	nt	nt	nt	-13.0	nt	nt
COc1ccc(-c2oc(NC(=O)CSc3nncn3C)c(C#N)c2-c2ccc(OC)cc2)cc1	-10.2	43.9*	nt	6.8	0.1	12.4
COc1ccc(C(=O)Nc2ccc3ccccc3c2)c(OC)c1	30.3	59.6*	9.7	-39.2	-2.6	21.4
CCOC(=O)C1CCN(Cc2ccc(O)c3ncccc23)CC1	22.6	-0.5	9.6	93.6*	8.5	-1.0
Cc1nnc(SCC(=O)NNC(=O)COc2ccc(Br)cc2)n1C	nt	-0.2	31.5*	7.6	3.2	1.4
C#CCOCCOCCOCCNc1nc(N2CCN(C(=O)[C@H](CCCCN)n3cc([C@@H](N)C(C)CC)nn3)CC2)nc(N2CCN(C(=O)[C@H](Cc3cc4ccccc4[nH]3)n3cc([C@@H](N)CC(C)C)nn3)CC2)n1 (some centres not stated)	24.8	38.6*	nt	8.5	nt	nt
CCc1ccc(C(=O)NNC(=O)C2CC(=O)N(Cc3ccccc3)C2)cc1 (configuration not stated)	nt	-0.4	8.0	-8.6	0.9	14.1
COc1ccc(OCCCC(=O)Nc2nc(-c3ccccn3)cs2)cc1	20.4	-0.8	9.4	-18.8	-3.6	5.7
CCOCC(=O)NC1CCC(Oc2ccccn2)CC1 (configuration not stated)	nt	nt	nt	-7.0	nt	nt
CCOc1ccccc1NC(=O)CN1CCN(c2nccn2-c2cccc(Cl)c2)CC1	nt	nt	nt	59.0*	nt	nt
Cc1cccc(NC(=O)Cn2nc3c(cc2=O)C[C@@H](C)CC3)c1C	nt	nt	nt	-6.0	nt	nt
CCC(=O)NC(c1ccco1)c1cc(Cl)c2cccnc2c1O (configuration not stated)	12.9	277.5*	11.6	-18.2	6.7	-4.8

Assay outcomes: PubChem, several laboratories
